Assay outcomes (PubChem)
Shown are actives, neighbours in structure and some others; about 4.2% of the full set was active somewhere.
Hsp90 Hop PPI – changes Hsp90-Hop TPR2A binding signal, up or down. AID 595. AlphaScreen TPR2A-His6 binding biotin-Hsp90 C-terminal peptide. Potency, µM (series often up to 57 µM), without a hit: at the top dose activity change, negative = inhibition. 71,000 compounds, 0.44% hits; active means well fitted curve in either direction with a large enough effect; inconclusive means small, poorly fitted or top-dose-only effect, or another doubt; further: potency means the concentration at half of the fitted maximal effect; on the % scale 0 is the no-effect control and ±100 the full control effect
Pol III holo inh – inhibitors of bacterial DNA polymerase III holoenzyme | Potency, µM (top dose mostly 57.1 µM), inactives show at the top dose activity change, negative = inhibition | AID 603 | reconstituted DNA polymerase III holoenzyme replication, biochemical | 71,000 compounds, 0.25% hits; further: potency means the concentration at half of the fitted maximal effect; on the % scale 0 is the no-effect control and ±100 the full control effect
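Reconstituted *E. coli* holoenzyme (0.35 nM Pol III, 1 nM beta, 154 nM SSB, 2 nM primase) was preincubated with compound for 15 min at RT. Synthesis on 1.4 nM ssM13Gori ran 35 min, then was stopped with PicoGreen/EDTA and read as dsDNA fluorescence.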
15-hLO inh – 15-hLO (ALOX15) enzyme inhibition | Potency, µM (doses to about 57.1 µM), inactives show top-dose activity change, negative = inhibition, most hits filed as inhibitors | P16050 | 74,000 compounds, 1.4% hits | purified 15hLO-1, xylenol orange hydroperoxide absorbance; further: potency means the concentration at half of the fitted maximal effect; on the % scale 0 is the no-effect control and ±100 the full control effect; nearly all actives have a fitted effect of over 55% in size
Target sequence (P16050 whole entry, looked up): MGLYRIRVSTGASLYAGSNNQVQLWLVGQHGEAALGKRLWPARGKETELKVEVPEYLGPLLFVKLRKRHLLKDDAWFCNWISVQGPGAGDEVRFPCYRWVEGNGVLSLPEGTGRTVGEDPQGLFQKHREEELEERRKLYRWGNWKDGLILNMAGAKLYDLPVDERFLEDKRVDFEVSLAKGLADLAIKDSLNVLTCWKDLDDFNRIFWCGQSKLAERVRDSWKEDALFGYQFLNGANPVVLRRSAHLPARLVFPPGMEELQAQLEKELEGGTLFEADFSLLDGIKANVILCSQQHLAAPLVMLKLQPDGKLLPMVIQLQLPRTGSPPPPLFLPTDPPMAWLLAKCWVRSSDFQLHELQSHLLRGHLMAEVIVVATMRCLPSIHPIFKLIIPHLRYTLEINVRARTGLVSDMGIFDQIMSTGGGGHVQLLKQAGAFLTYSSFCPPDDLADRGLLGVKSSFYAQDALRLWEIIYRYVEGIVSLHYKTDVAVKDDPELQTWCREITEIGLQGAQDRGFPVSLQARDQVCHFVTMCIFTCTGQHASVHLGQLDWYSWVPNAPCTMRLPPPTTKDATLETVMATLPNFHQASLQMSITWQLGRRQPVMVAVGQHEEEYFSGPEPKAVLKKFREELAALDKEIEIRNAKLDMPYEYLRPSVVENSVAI
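Compounds were preincubated 15 min at room temperature with 40 nM purified human enzyme (25 mM Hepes pH 7.5, 0.01% Triton X-100); 50 uM arachidonic acid reacted 6 min. Fe-xylenol orange detection, 30 min, absorbance ratio 573/405 nm.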
ERK AVP block – inhibitors of vasopressin-stimulated ERK signaling pathway | HEK293-V1b, vasopressin-stimulated pERK AlphaScreen | Potency, µM (doses to about 57.5 µM), for the others: at the top dose activity, negative = inhibition, most hits filed as inhibitors | 72,000 compounds, 0.99% hits | AID 995; further: potency means the concentration at half of the fitted maximal effect; on the % scale 0 is the no-effect control and ±100 the full control effect; nearly all actives have a fitted effect of over 55% in size
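Phosphorylated ERK1/2 detected via AlphaScreen bead proximity in lysates of V1b-expressing HEK293 cells given 25 nM vasopressin for 5 min after 30 min compound exposure (37 °C). AC50 from Hill equation; basal DMSO 0%, vasopressin 100%.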
YjeE inh – displaces an ADP probe from E. coli YjeE (TsaE). purified YjeE enzyme, qHTS inhibition assay. AID 605. Potency, µM. 71,000 compounds, 0.05% hits. P0AF67
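Fluorescence polarization of a BODIPY Texas Red–ADP probe (2 uM) bound to purified YjeE (10 uM) was read after 15 min room-temperature incubation with compounds. Loss of polarization marks inhibitors; ADP serves as titrated control.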
Tau filament bind – binders of human tau filaments; recombinant tau filaments, thioflavin S fluorescence, 15 h; filaments grown with octadecylsulfate alongside compound; P10636; Potency, µM (doses to about 57.1 µM), for inactives: top-dose activity change, negative = inhibition; 71,000 compounds, 2% hits; AID 596;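 further: potency means the concentration at half of the fitted maximal effect; on the % scale 0 is the no-effect control and ±100 the full control effect; actives lower thioflavin S fluorescence by blocking filaments or displacing dye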
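Quantitative HTS: thioflavine S signal from ODS-induced tau filaments, excited at 450 nm, emission 510 nm. Conditions: 1 uM tau, 30 uM ODS, 15 h at 37 C, pH 7.4.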
* hit, by the source's call; i = inactive; ? = inconclusive; . = not tested or not shown; ! = repeats disagree; [ ] = dose if it differs, or a comment. Unless noted, the call rests on the fitted dose curve; in most records, active means well fitted curve in the direction sought with a large enough effect; inconclusive means small, poorly fitted or top-dose-only effect, or another doubt; inactive means no such curve, though single readings can be large; an effect the other way counts as inactive or inconclusive.

SMILES	Hsp90 Hop PPI	Pol III holo inh	15-hLO inh	ERK AVP block	YjeE inh	Tau filament bind
Cc1cccc(NC2=NC(C)(C)N=C(N)N2)c1C	-8.5%	-6.0%	7.7%	14.0%	i	13.2%
CC(=C/C=C/C(C)=C/C=C/C=C(C)/C=C/C=C(C)/C=C/C(=O)O)/C=C/C(=O)O	-1.0%	-13.9%	4.7%	1.4%	i	25.1µM*
Cc1ccc(C2C(C#N)=C(N)Oc3cc4c(cc32)OCO4)cc1 (stereo not drawn)	-8.4%	1.6%	?	-7.6%	i	47.2%
CCn1c2ccccc2c2nc3cc(S(=O)(=O)N4CCOCC4)ccc3nc21	27.6%	-4.6%	?	17.9%	i	25.1µM*
CCc1ccc(NC(=O)c2cc(CC(C)C)on2)cc1	-0.3%[2.3 µM]	-0.1%	-2.0%	-18.4%	i	-3.6%
O=c1c2cc(Cl)ccc2oc2nc3n(c(=O)c12)CCCS3	0.2%	0.3%	-2.5%	-9.2%	i	12.6µM*
COc1cc(C2CC(=O)c3c([nH]c(C(=O)OCCOC(C)C)c3C)C2)cc(OC)c1OC (stereo not drawn)	-0.5%	1.7%	-3.6%	3.98µM*	i	13.8%
CCOC(=O)c1[nH]c2c(c1C)C(=O)CC(c1ccc(OC)c(OC)c1)C2 (stereo not drawn)	-7.1%	0.7%	-10.3%	18.1%	i	4.5%
COc1ccc2ccccc2c1C1CC(=O)N2CN(C3CCCCC3)CSC2=C1C#N (stereo not drawn)	-11.8%[2.3 µM]	-10.5%	?	5.1%	i	12.6µM*
O=C(NCCOC(=O)c1ccc(Cl)c(S(=O)(=O)N2CCCCC2)c1)c1ccncc1	-2.7%	3.9%	0.4%	?	i	1.4%
CC(=O)N1CCN(c2ccc(NCc3cccs3)cc2)CC1	-8.4%	-4.3%	12.6µM*	-16.9%	i	25.1µM*
CCOc1ccc2nc(NC(=O)Nc3cccs3)sc2c1	-2.6%[2.3 µM]	-6.5%	?	31.6µM*	i	51.0%
CC(=O)Nc1nc2n(n1)C(c1ccccc1)C=C(c1ccccc1)N2 (stereo not drawn)	-12.1%	-14.6%	20µM*	-6.5%	i	i
CC(C)OC(=O)CSc1nnc(Cc2ccccc2)n1C	0.3%	2.9%	7.5%	8.2%	i	-2.5%
c1ccc2nc3c(nc2c1)c1ccccc1n3CCN1CCOCC1	10.8%	-17.8%	-28.1%	-29.0%	i	12.6µM*
CCc1c(C#N)c(N)nc(SCC(=O)OCc2ccccc2)c1C#N	2.4%[11 µM]	1.3%[11.4 µM]	2.5%[11.4 µM]	31.6µM*	i	24.7%[11.4 µM]
CCCn1c(CCC(=O)O)ccc1-c1ccc(F)cc1	-8.9%	-7.7%	7.94µM*	?	i	?
c1ccc(-c2cc3c(ccc4nonc43)nn2)cc1	-10.9%[11 µM]	0.8%[11.4 µM]	7.1%[11.4 µM]	-2.5%	i	3.16µM*
O=c1c(-c2cccs2)nc2cnc(N3CCOCC3)nc2n1-c1ccccc1	3.16µM*	3.8%	-11.6%	-13.2%	i	i
COc1ccc(/C=C(\C#N)C(N)=O)cc1OC	-3.1%[11 µM]	0.7%[11.4 µM]	3.1%[11.4 µM]	-4.3%[11.5 µM]	i	-11.7%[11.4 µM]
Cc1occc1-c1nnc(SCC(=O)c2cc3ccccc3oc2=O)o1	?	?	12.6µM*	15.8µM*	i	10µM*
CCN(CC)C(=O)CSc1nnc(-n2nc(C)cc2C)c2ccccc12	-1.5%	-4.7%	-5.3%	2.3%	i	6.0%
COCCNC(=O)c1cc(-c2ccc(OC)c(OC)c2)on1	-0.4%	-2.8%	-0.4%	-0.2%	i	6.1%
CCOCCOC(=O)c1[nH]c2c(c1C)C(=O)CC(c1ccc(N(C)C)cc1)C2 (stereo not drawn)	-10.5%	-2.7%	-5.4%	25.1µM*	i	48.3%
COc1ccc2[nH]c(=O)c(CN(C(=O)C3CCCO3)c3cccc(C)c3)cc2c1 (stereo not drawn)	-5.2%	-0.8%	-1.8%	-12.4%	i	-2.6%
SMILES	Hsp90 Hop PPI	Pol III holo inh	15-hLO inh	ERK AVP block	YjeE inh	Tau filament bind
COc1ccc(-c2c3c(=O)n(C)c(=O)n(C)c3cn2C2CCCCC2)cc1	?	-8.7%	25.1µM*	15.8µM*	i	9.7%
COc1ccc(Cn2c3nc4ccccc4nc3c3c(=O)n(Cc4ccco4)cnc32)cc1	-4.8%	-15.3%	?	-8.7%	i	15.8µM*
O=C(OCn1nnc2ccccc2c1=O)C1CCN(S(=O)(=O)c2cccs2)CC1	3.6%	5.1%	-6.4%	40.6%	i	-17.4%
C=CCn1c(NCCO)nc2c1c(=O)n(C)c(=O)n2C	-0.9%	-5.1%	9.2%	3.7%	i	8.3%
O=C(Nc1c2c(nn1-c1ccc(F)cc1)CSC2)c1ccc(S(=O)(=O)N2CCOCC2)cc1	-7.8%	0.5%	7.3%	-26.8%	i	23.9%
O=c1c(-c2cc(F)cc(F)c2)nc2cnc(N3CCOCC3)nc2n1-c1ccccc1	17.9%	0.4%	-6.9%	8.3%	i	72.8%
COc1ccc(C(=O)N2CCC3(CCN(Cc4ccncc4)CC3)CC2)cc1	2.6%	26.3%	12.5%	0.1%	i	-4.3%
CCCCCCCC/C=C\CCCCCCCC(=O)NCCO	1.2%	-0.5%	3.5%[25.6 µM]	33.2%	i	31.6µM*!
COc1cccc(-c2cncnc2NCc2cccs2)c1	0.5%	-10.5%	?	10µM*	i	8.1%
CCn1c(C)nc2cc(S(=O)(=O)N3CCCCC3)ccc21	-2.6%	0.4%	15.2%	-13.7%	i	-1.5%
O=C(C1CCCCC1)N1CCC(c2nc3ccccc3[nH]2)CC1	-3.6%	-3.3%	9.9%	8.6%	i	5.1%
Cc1ccccc1-c1nnc(-c2ccc(Br)cc2)o1	7.5%	-4.7%	-2.6%	14.1%	i	-2.4%
O=C(Cn1nnc(-c2ccccc2NC(=O)c2ccco2)n1)Nc1ccccc1	-1.4%	-2.2%	-15.3%	-10.1%	i	151.7%
Cc1ccc(C(=O)Nc2ccc(S(=O)(=O)O)c3cc(S(=O)(=O)O)cc(S(=O)(=O)O)c23)cc1NC(=O)c1cccc(NC(=O)Nc2cccc(C(=O)Nc3cc(C(=O)Nc4ccc(S(=O)(=O)O)c5cc(S(=O)(=O)O)cc(S(=O)(=O)O)c45)ccc3C)c2)c1	?	31.6µM*	8.1%	?	i	?
CCN1CCN(c2cc(C)c3cc(NC(=O)c4cnccn4)ccc3n2)CC1	-3.0%	-10.1%	-11.1%	?	i	10µM*
CCOc1ccccc1N1CCN(C(=O)c2cccc(-c3ccc(O)cc3)c2)CC1	-12.0%	-3.4%	-14.7%	-21.6%	i	8.6%
N#CC1=C(N)OC(c2ccccc2)=C(C#N)C1c1ccc2c(c1)OCO2 (stereo not drawn)	-4.7%	-4.2%	31.6µM*	-27.2%	i	-23.5%
COc1ccc(N2CCn3c2nc2c3c(=O)n(CCCc3ccccc3)c(=O)n2C)c(OC)c1	-13.1%	-1.8%	-9.5%	12.6µM*	i	-9.4%
CCC(C)c1ccccc1O (stereo not drawn)	-2.7%	1.8%	-1.7%	-4.2%	i	3.1%
